Reference: PubChem BioAssay (NCI)
Compounds without any hit were thinned out: in the full panel of roughly 83,000, 20% have a hit.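 Growth was measured after 48 h exposure to one concentration of compound in 96-well plates. Values under 10 count as active.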 Calls of active or inactive are those of the source.

test system: M14 melanoma; assay: NCI-60 one-dose screen, 48 h (100 = growth as untreated, 0 = no growth, -100 = all killed); settings: 10 µM unless noted

Row | Compound | growth
1 | CCN1CCN(c2cc(C)c3cc(NC(=O)c4ccc(OC)c(OC)c4)ccc3n2)CC1 | 30.2% (inactive)
2 | COc1ccc(Cn2c(Br)c3c(c2-c2cc(OC)c(OC)c(OC)c2)CCc2sc(NC(C)=O)nc2-3)cc1 | 47.9% (inactive)
3 | COc1ccccc1C(=O)O/N=C(\N)Cc1cccc2ccccc12 | 86.3% (inactive)
4 | O=C(Nc1ccc(Cl)cc1F)c1cc(I)ccc1O | 27.9% (inactive)
5 | O=C(O)CCC(=O)c1ccc(C2CCCCCC2)cc1 | 102% (inactive)
6 | CCCCOCc1cc(CN2CCN(C)CC2)c(O)c2ncccc12 | 41.2% (inactive)
7 | COC(=O)/C(CCC=C(C)C)=C1\[C@@H](OC(C)=O)C[C@@]2(C)[C@H]1C[C@@H](O)[C@H]1[C@@]3(C)CC[C@H](NCc4ccccc4)[C@@H](C)[C@@H]3CC[C@@]12C | 49.8% (inactive)
8 | O=C(NC1C(O)OC(CO)C(O)C1O)NS(=O)(=O)c1ccc(Cl)cc1 (configuration not stated) | 102% (inactive)
9 | O=C(Nc1ccc(Br)cc1F)c1cc(Cl)ccc1O | -28.3% (active)
10 | CCOC(=O)c1c(C=O)nc2ccccc2c1/C=C/c1ccc(Cl)cc1 | 91.6% (inactive)
11 | COc1cccc2cc(N(C)c3nc(C)nc4ccsc34)ccc12 | 9.85% (active)
12 | COc1cc(/C=C/C(=O)c2c(C)nc3ccccc3c2/C=C/c2ccccc2)cc(OC)c1OC | -6.24% (active)
